B2AR ag: activates human beta-2 adrenergic receptor causing internalization; AID 504454; Am2.2-beta2AR cells, FAP receptor internalization, flow cytometry; response, % (concentration not given with the values); P07550; 0.43% of 340,000 active;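 active means response above a set limit, near 3 SD of response in nonfluorescent compounds, cut at about 42% in these data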
TLR9-MyD88 block: TLR9-MyD88 interaction inhibition | CHO BLA complementation TLR9-MyD88, CCF4 FRET ratio | inhibition, % at 4.98 µM | 0.21% of 340,000 active | AID 504734;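 active means inhibition above the mean over all tested compounds plus 3 SD, cut at about 21% in these data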;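 further: 0% = DMSO only wells and 100% = clavulanate BLA inhibitor control wells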
NTR1 ag: activates human neurotensin receptor 1. P30989. NTR1-U2OS beta-arrestin-GFP spot imaging, agonist mode. activation, % at 20 µM. 0.17% of 330,000 active. AID 493036;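 active means activation at or above 40% of the spot to cytoplasm intensity ratio, with at least 20 cells analyzed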;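 further: 0% = DMSO without peptide and 100% = 100 nM NTR1 peptide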
NOD2 RIPK2 PPI: inhibitors of human NOD2-RIPK2 interaction | O43353 | CHO BLA complementation NOD2-RIPK2, CCF4 ratio | inhibition, % at 4.98 µM | 0.38% of 360,000 active; in the data active means inhibition above about 21%;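 further: 0% = vehicle only and 100% = reference blocker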
Bfl-1 A1 inh: inhibitors of the anti-apoptotic protein A1, read as caspase activation; MEF A1-2A-BIM cells, Caspase-Glo 3/7 luminescence, 3 h; percent of clofoctol response, vehicle zero; caspase activation, % (concentration not given with the values); 0.066% of 330,000 active; AID 2462;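 active means over half of replicate activation scores above 10%, or exactly half above 10 with the replicate mean above 10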
TLR4 MyD88 comp: blocks binding of human TLR4 to MyD88. O00206+Q99836. HeLa CL3-4 TLR4/MyD88 BLA complementation, FRET ratio. inhibition, % at 8.4 µM. 0.18% of 200,000 active; in the data active means inhibition above about 25%;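 further: 0% = vehicle and 100% = reference inhibitor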
NOD2 RIPK2 conf: NOD2-RIPK2 interaction inhibition confirmed. inhibition, % at 4.98 µM. 70% of 1,200 active. shares compounds with NOD2 RIPK2 PPI. AID 624370. CHO cells, NOD2-RIPK2 BLA complementation, CCF4 FRET;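 active means mean inhibition across replicates above a set limit taken from the earlier primary screen, cut at about 21% in these data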;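 further: 0% = DMSO-only wells and the high end = clavulanate BLA-blocked wells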
NOD2 BLA counter: hits BLA reporter in NOD2-RIPK2 inhibitor counterscreen; shares compounds with NOD2 RIPK2 PPI; CHO BLA reporter, CCF4 FRET ratio; inhibition, % at 4.98 µM; 57% of 1,200 active; AID 624371;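 active means mean inhibition above the low-control mean inhibition plus three low-control SD, cut at about 11% in these data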;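 further: 0% = DMSO only wells and 100% = clavulanate high control wells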
Active calls of the source: *; . = no result given. Shown are actives, neighbours in structure and some others; about 0.97% of the full set was active somewhere.

SMILES | B2AR ag | TLR9-MyD88 block | NTR1 ag | NOD2 RIPK2 PPI | Bfl-1 A1 inh | TLR4 MyD88 comp | NOD2 RIPK2 conf | NOD2 BLA counter
Cc1ccc(-c2nn(CC(=O)N3CCOCC3)c(=O)c3ccccc23)cc1S(=O)(=O)N(C)C | -11 | -4 | 0 | 2 | 0 | . | . | .
CSc1nc2sc(-c3ccccc3)cc2c(=O)n1N | -1 | -1 | 0 | 9 | -7 | 5 | . | .
CC(C)[C@H](NC(=O)OC(C)(C)C)c1nnc(S(=O)(=O)Cc2c(F)cccc2Cl)o1 | 30 | 16 | 33 | 69* | 0 | . | 70* | 10
COc1ccccc1C(=O)C1CCCN(C(=O)CCC(=O)c2ccccc2)C1 (stereo not given) | -1 | 5 | 0 | 7 | 0 | -2 | . | .
O=C(CC(=O)N/N=C\c1ccccc1)NCCc1ccccc1 | -1 | 14 | 0 | 22* | 0 | . | 2 | 1
Cc1cccc(NC(=O)CSCC(=O)Nc2cc(S(=O)(=O)N3CCOCC3)ccc2OC(C)C)c1 | 8 | -1 | 1 | 21* | 0 | . | 4 | -4
CC(C)(C)NCC(=Cc1ccccc1)C(=O)c1ccccc1 | 10 | -2 | . | 27* | . | . | 24* | 3
O=C(c1ccc(Cl)cc1)c1c[nH]c(C(=O)NNc2cccc(Cl)n2)c1 | 0 | 5 | 2 | 23* | 0 | 8 | 1 | 2
O=C(N/N=C/c1ccc(OC(=O)c2ccccc2Cl)cc1)c1ccccn1 | 1 | -1 | -1 | 4 | -10 | . | . | .
COc1cccc(OC)c1OCCNCC1CSc2ccccc2O1 (stereo not given) | -4 | -9 | -1 | 6 | 1 | . | . | .
CCOC(=O)/C(=C\c1ccccc1)C(=O)c1cc(C(C)=O)c(Nc2ccccc2)s1 | 28 | -3 | 15 | 2 | -1 | 4 | . | .
